Source: PubChem BioAssay
Bead autofluor – counter-screen for toxin protease inhibitors: compound fluorescence. compound autofluorescence counterscreen, microsphere flow cytometry; active compounds read high. actives 3.1% (n = 360,000). fluorescence intensity (test concentration not listed); in the data active = fluorescence intensity above about 16000; inconclusive = no clear call, values can overlap the other calls
3CLpro inhibitor – SARS-CoV 3CLpro protease inhibition | P0C6X7 | recombinant SARS-CoV 3CLpro, quenched FRET peptide cleavage | inhibition, % at 6 µM | actives 0.14% (n = 290,000) | AID 1706; in the data active = inhibition above about 12%
BoNT A protease – blocks Botulinum neurotoxin A light chain protease | multiplex microsphere protease substrate cleavage, flow cytometry | inhibition, % at 10 µM | actives 0.17% (n = 360,000)
BJeLR lethal – BJeLR cell viability loss; AID 1554; inhibition, % (test concentration not listed); actives 0.17% (n = 300,000); BJeLR (HRASV12) viability, CellTiter-Glo ATP luminescence, 48 h; in the data active = inhibition above about 50%; inconclusive = no clear call, values can overlap the other calls
Anthrax LF prot – inhibitors of Bacillus anthracis lethal factor protease; P15917; multiplex microsphere protease cleavage assay, LF; inhibition, % at 10 µM; actives 0.12% (n = 360,000)
Target sequence (P15917 whole entry, looked up): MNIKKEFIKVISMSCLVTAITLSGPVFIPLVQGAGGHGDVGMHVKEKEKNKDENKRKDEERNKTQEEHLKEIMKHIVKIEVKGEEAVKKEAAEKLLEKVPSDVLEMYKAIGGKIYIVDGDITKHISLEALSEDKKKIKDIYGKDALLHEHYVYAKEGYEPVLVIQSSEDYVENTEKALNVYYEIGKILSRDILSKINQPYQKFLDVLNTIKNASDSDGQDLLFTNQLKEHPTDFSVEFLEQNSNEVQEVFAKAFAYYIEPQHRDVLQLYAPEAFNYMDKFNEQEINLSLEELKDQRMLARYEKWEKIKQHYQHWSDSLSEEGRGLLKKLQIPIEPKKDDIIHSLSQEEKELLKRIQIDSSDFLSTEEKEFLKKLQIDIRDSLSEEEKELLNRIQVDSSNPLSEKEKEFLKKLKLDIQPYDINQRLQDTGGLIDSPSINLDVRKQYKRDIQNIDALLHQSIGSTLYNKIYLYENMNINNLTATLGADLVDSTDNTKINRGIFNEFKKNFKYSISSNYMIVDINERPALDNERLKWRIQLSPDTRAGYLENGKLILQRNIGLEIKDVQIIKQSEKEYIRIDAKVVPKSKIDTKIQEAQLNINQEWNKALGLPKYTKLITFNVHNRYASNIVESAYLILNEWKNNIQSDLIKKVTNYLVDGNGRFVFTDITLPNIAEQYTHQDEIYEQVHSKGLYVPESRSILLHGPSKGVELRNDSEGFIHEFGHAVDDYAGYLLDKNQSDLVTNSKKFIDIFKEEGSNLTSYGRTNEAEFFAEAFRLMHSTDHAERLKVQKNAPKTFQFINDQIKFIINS
BoNT-F LC inh – BoNT F light chain protease inhibition; Multiplex microsphere protease cleavage assay, flow cytometry; actives 0.22% (n = 360,000); inhibition, % at 10 µM; in the data active = inhibition above about 35%, passing the limit was not always enough; inconclusive = no clear call, values can overlap the other calls
Numbers stand for hits; – = inactive; ? = inconclusive; · = no result given. An excerpt weighted towards active compounds, which were near 3.6% of everything screened. Rule as the data show it, unless noted: active = inhibition above about 30%; inconclusive = no clear call, values can overlap the other calls; inactive = below that.

SMILES	Bead autofluor	3CLpro inhibitor	BoNT A protease	BJeLR lethal	Anthrax LF prot	BoNT-F LC inh
CC(C)CCNC(=O)CN(CCN1CCOCC1)C(=O)Cn1nnc(-c2ccc(F)cc2)n1	22983	–	–	–	–	–
CC1(C)CC(=O)c2sc(NS(=O)(=O)Cc3ccccc3)nc2C1	22981	–	?	–	–	–
COn1c(SC2CCCCC2)nc2ccccc2c1=O	17818	–	–	–	–	–
Cc1ccccc1N1CC(=O)N(c2ccccc2C)CC1=O	–	–	–	–	–	–
Cc1ccc(C(=O)/C=C\C(=O)c2ccc(C)cc2)cc1	–	–	–	–	–	–
COc1ccccc1NC(=O)CNC(=O)c1ccccc1C	24190	–	–	–	–	–
CN1/C(=C/C(=O)c2cccs2)Sc2ccccc21	20294	–	–	–	–	–
Cc1cc2ccccc2c(=O)n1CC(=O)NCC(=O)N1CCN(c2ccccc2)CC1	23551	–	–	–	–	–
C=CCSc1cc(C)nc2c(-c3ccc(Cl)cc3)c(C)nn12	20069	–	–	–	–	–
O=C(CNS(=O)(=O)c1ccc(Cl)cc1)N1CCN(c2ccc(F)cc2)CC1	–	·	–	·	–	–
COc1cccc(N2CCN(Cc3ccc(Cl)cc3)CC2)c1	–	–	–	·	–	–
Cc1cccc(CSCc2ccc(C(=O)NC3CCCC3)o2)c1	–	–	–	–	–	–
CC(C)CN(C(=O)COC(=O)Cc1n[nH]c(=O)c2ccccc12)C1CCS(=O)(=O)C1 (stereo unspecified)	21604	–	?	–	–	–
C#CCNC(=O)C(C)c1ncc(C(F)(F)F)cc1Cl (stereo unspecified)	–	–	–	–	–	–
COc1ccccc1-c1cc(C(=O)NC(C)C)no1	–	–	–	–	–	–
COc1ccc(-c2noc(Cn3cc(S(=O)(=O)N4CCCC4)ccc3=O)n2)cc1	?	·	–	·	–	–
O=c1c2ccccc2cnn1-c1nc2ccccc2[nH]1	–	–	–	82	–	–
Cc1c(C(=O)N2CCC[C@H]2C(N)=O)oc2c(F)cccc12	–	–	–	–	–	–
Cc1cccc(OCC(=O)Nc2ccc(C(=O)NCc3cccnc3)cc2)c1	·	–	·	55	·	·
CCOC(=O)C1CCN(C(=O)CN(c2ccc3c(c2)OCCO3)S(C)(=O)=O)CC1	22882	–	–	–	–	–
CCCN1CCN(CCCNC(=O)c2ccc(CS(=O)c3ccccc3C)o2)CC1 (stereo unspecified)	–	–	–	–	–	–
C=C1C(=O)CC2=C1[C@](Cc1ccc(F)cc1)(C(=O)OC)N(C(=O)c1ccccc1)C2	–	·	–	·	–	–
CN1/C(=C\C(=S)Nc2ccccc2)C(C)(C)c2ccccc21	–	–	–	–	–	–
CCOc1ccc(/C=N/NC(=O)Cc2ccccc2)cc1CN1CC2CC(C1)c1cccc(=O)n1C2 (stereo unspecified)	–	·	–	·	–	–
CCN(CC)c1ccc(C=Nc2ccc(C#N)cc2)c(O)c1	–	–	–	–	–	–
SMILES	Bead autofluor	3CLpro inhibitor	BoNT A protease	BJeLR lethal	Anthrax LF prot	BoNT-F LC inh
COc1ccc(C(=O)Nc2c(N)nc[nH]c2=O)cc1	–	·	–	–	–	–
CCN(CC)S(=O)(=O)c1ccc(C(=O)/C=C/c2ccc(-c3ccc([N+](=O)[O-])cc3)o2)cc1	–	–	79	–	48	–
O=c1c2cc(N3CCOCC3)ccc2[nH]c(=S)n1Cc1ccc(Cl)cc1	16514	–	–	–	–	–
Cn1c(=O)c2c(nc(CN3CCN(C(=O)c4ccco4)CC3)n2CCc2ccccc2)n(C)c1=O	21635	–	–	–	–	–
COc1cc(OC)c(OC)cc1/C=N/Nc1nc2ccccc2[nH]1	–	–	–	–	–	–
CCCCn1c(=S)[nH]c2ccc(N3CCOCC3)cc2c1=O	·	–	·	–	·	·
Cc1sc2nc(CN(Cc3ccccc3)C(=O)NC3CCCCC3)[nH]c(=O)c2c1C	–	–	–	–	–	38
Cc1cc(C(N)=O)c2cc(Br)ccc2n1	20846	–	–	–	–	–
N#Cc1nc(Cc2cccc3ccccc23)oc1NCc1ccco1	22710	–	–	–	–	–
CC(C)CC1C(=O)N(Cc2cn(CCC3OCCCO3)nn2)CCS(=O)(=O)N1Cc1ccc(-c2ccncc2)cc1 (stereo unspecified)	–	·	–	·	–	–
COc1cc(CNCCN(C)C)c(Br)cc1OC1CCCC1	–	–	–	–	–	–
COc1cccc(CN2CCN(Cc3cccc(F)c3)CC2)c1	–	–	–	–	–	–
COc1ccc(CN(CC2CCCO2)C(=O)CN2C(=O)C(C)Oc3ccc(C)cc32)cc1OC (stereo unspecified)	–	–	–	–	–	–
CCOC(=O)CSc1nnc(-c2cccs2)n1-c1ccccc1	–	–	–	–	–	–
O=C(CSc1nnc(-c2ccco2)o1)c1ccc(O)cc1O	–	–	–	–	–	–
CCOc1ccc(CCNC(=O)COC(=O)COc2ccc(Br)cc2)cc1OCC	–	–	–	–	–	–
Cc1ccccc1-n1c(O)c(C=Nc2ccc3c(c2)OCO3)c(=O)[nH]c1=O	22656	–	?	–	–	–
CCN(CC)c1ccc2c(cc1=O)[C@@H](NC)CCc1cc(OC)c(OC)c(OC)c1-2	–	–	–	56.0	–	–
CC(C)N(C(=O)CSc1nnc(-c2cc3ccccc3cc2O)n1Cc1ccco1)C(C)C	20006	–	?	–	–	–
COC(=O)CC1SC(=O)NC1=Nc1ccccc1 (stereo unspecified)	23324	–	–	–	–	–
CCN(CC)C(=O)CSc1nc2c(sc(=S)n2-c2ccccc2OC)c(=O)n1-c1ccccc1	–	–	–	–	–	–
O=C(NCCCN1CCC(Cc2ccccc2)CC1)C1CC(=O)N(C2CCCCCC2)C1 (stereo unspecified)	20812	–	–	–	–	–
Cc1cc(NC(=O)CCC(=O)N2CCC3(CC2)OCCO3)no1	23557	–	–	–	–	–
CCc1nc(SCCO)c2oc3ccccc3c2n1	–	–	–	–	–	–
COc1ccc(CN2CCC2(C)C(=O)NCc2ccc3c(c2)OCO3)c2ccccc12 (stereo unspecified)	–	·	–	·	–	–
Cc1ccccc1N1CCN(Cc2c(C#N)c3ccccc3n2C)CC1	23866	–	–	–	–	–
Cc1c(Cl)cccc1NC(=O)C1CC(=O)N(C2CCCC2)C1 (stereo unspecified)	–	·	–	·	–	–
CC(=O)N1CCN(C(=O)c2cc3ccccc3o2)CC1	–	–	–	–	–	–
NC(=O)C1CCN(C(=O)c2ccc3c(=O)n(Cc4ccco4)c(SCC(=O)c4ccccc4)nc3c2)CC1	–	–	–	–	–	–
